Source: PubChem BioAssay (several laboratories)
A1 inh: inhibitors of the anti-apoptotic protein A1, read as caspase activation. actives 0.066% (n = 330,000). caspase activation, % (concentration not given with the values). MEF A1-2A-BIM cells, Caspase-Glo 3/7 luminescence, 3 h; percent of clofoctol response, vehicle zero;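 active = over half of replicate activation scores above 10%, or exactly half above 10 with the replicate mean above 10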
AI-2 QS modul: modulators of Vibrio harveyi AI-2 quorum sensing system; Vibrio harveyi JMH597 AI-2 luminescence/OD600 ratio, 9 h; active compounds read low; strain lacks LuxN and CqsS sensors; 0 = neutral-control median; AID 2094; activity change, % at 7.5 µM; actives 0.4% (n = 300,000); in the data active = activity change below about -75%, passing the limit was not always enough;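 note: luminescence divided by OD600 gain over 9 h not by final OD600 alone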
SUMO Mot1 rescue: blocks SUMOylation pathway, rescuing yeast Mot1-301 growth; S. cerevisiae Mot1-301 growth rescue, ATP luminescence, 38.5C; percent above DMSO median, 100 means doubled; actives 1% (n = 320,000); growth rescue, % at 18.8 µM; AID 2716;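 active = every valid replicate shows activation above 250% relative to neutral control wells; inactive = the rest, any valid replicate at or below 250%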;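 note: OY570 slx delta 5 strain wells were the positive control but not used for scaling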
ARNT-TACC3 inh: disrupts binding between human ARNT and TACC3; inhibition, % at 9.99 µM; Q9Y6A5; AlphaScreen His-ARNT PAS-B/GST-TACC3 binding, luminescence; TACC3 fragment carries E629A point mutation; actives 0.66% (n = 390,000);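 active = mean inhibition of replicates at least 50% and at least half of replicates each reaching 50%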;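 note: 0% = complete ARNT plus TACC3 wells and 100% = ARNT alone without TACC3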
aDG glyco act: alpha-DG glycosylation activation | Pro5-aDG cells, alpha-DG glycosylation AlphaScreen (IIH6); 0% Pro5, 100% B10-LARGE cell signal | activation, % at 10 µM | actives 0.22% (n = 360,000) | AID 624168;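 active = activation of at least 8% versus controls, or a plate z-score of at least 8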;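 note: Pro5 are CHO cells carrying HIG-tagged alpha-DG that lacks glycosylation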
Yeast Mot1 SUMO: inhibits SUMO pathway, affecting Mot1-301 yeast growth. shares compounds with SUMO Mot1 rescue. S. cerevisiae Mot1-301 galactose growth, ATP luminescence, 24 h; -100 = growth of slx-deleted rescue strain. growth activity, percent, % at 42 µM. 2,300 tested, under 10 active. AID 493004;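 active = Signal drops as the depositor expects, and the fitted half-maximal dose is no more than ten times the top valid tested dose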;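 note: more negative values mean stronger growth rescue toward the control strain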
* hit, by the source's call. Compounds with a hit are over-represented: about 1.8% of the library has one in this group of screens.

How did Cc1ccc(C(C(=O)Nc2ccc3c(c2)OCO3)N(C)C(=O)/C=C\c2ccc3c(c2)OCO3)cc1 (stereo not given) do in these assays?
A1 inh: 0; AI-2 QS modul: 23; SUMO Mot1 rescue: 383*; ARNT-TACC3 inh: 10; aDG glyco act: 0; Yeast Mot1 SUMO: 0

What do the screens show for `CC(=O)c1ccc2noc(-c3ccc(F)cc3)c2c1`?
A1 inh: -1; AI-2 QS modul: 2; SUMO Mot1 rescue: active; ARNT-TACC3 inh: 12; aDG glyco act: 0; Yeast Mot1 SUMO: -1

What do the screens show for `CC1(C)NC(=O)N(CCCCOc2ccccc2[N+](=O)[O-])C1=O`?
A1 inh: 0; AI-2 QS modul: 13; SUMO Mot1 rescue: 6

Results for CCC(C)(C)NC(=O)COc1ccc(C(=O)c2ccccc2)cc1 ?
A1 inh: 1; AI-2 QS modul: 0; SUMO Mot1 rescue: -1; ARNT-TACC3 inh: -3; aDG glyco act: 0

How did NC(=S)N/N=C/c1coc2cc(Br)ccc2c1=O do in these assays?
A1 inh: 1; AI-2 QS modul: 1; SUMO Mot1 rescue: 11; ARNT-TACC3 inh: -5; aDG glyco act: 1

Results for Cn1c(C(=O)N2CCN(c3ccc([N+](=O)[O-])cc3)CC2)cc2c(=O)[nH]c3ccccc3c21 ?
AI-2 QS modul: 19; ARNT-TACC3 inh: 31; aDG glyco act: 0

How did CCC(=O)N(C)C[C@@H]1[C@@H](c2ccc(C3=CCCC3)cc2)[C@H](CO)N1C(=O)CC do in these assays?
ARNT-TACC3 inh: 0

Results for CC/C(=N\Nc1ccc([N+](=O)[O-])cc1)c1ccccc1 ?
A1 inh: 0; AI-2 QS modul: 19; SUMO Mot1 rescue: 415*; aDG glyco act: 1; Yeast Mot1 SUMO: 0

What do the screens show for `CCN1C(=NCCCCO)N[C@@H](c2cccc(C(F)(F)F)c2)C(C(=O)OC)=C1C`?
A1 inh: 1; AI-2 QS modul: 9; SUMO Mot1 rescue: 658*; ARNT-TACC3 inh: -11; aDG glyco act: 0; Yeast Mot1 SUMO: 1

How did CN(C)S(=O)(=O)c1cc(NC(=O)CSc2nn(-c3ccc(Cl)cc3)c(=S)s2)ccc1Cl do in these assays?
A1 inh: -1; AI-2 QS modul: 30; SUMO Mot1 rescue: 555*; ARNT-TACC3 inh: -3; aDG glyco act: 1; Yeast Mot1 SUMO: 1

Results for CC(=O)Cn1cnc2sc(-c3ccccc3)cc2c1=O ?
A1 inh: 0; AI-2 QS modul: -63; SUMO Mot1 rescue: -1; ARNT-TACC3 inh: -1; aDG glyco act: 0

Results for CNC[C@H]1Oc2ccc(NS(=O)(=O)c3ccc(OC)cc3)cc2CC(=O)N([C@@H](C)CO)C[C@@H]1C ?
ARNT-TACC3 inh: -9

How did COc1cccc(NC(=O)c2ncn[nH]2)c1 do in these assays?
A1 inh: -3; AI-2 QS modul: 25; SUMO Mot1 rescue: -20; ARNT-TACC3 inh: 11; aDG glyco act: 0

Results for O=C(CCCC(=O)N(CC(=O)NC1CCCC1)c1cccc(F)c1)Nc1ccccn1 ?
A1 inh: 0; AI-2 QS modul: 26; SUMO Mot1 rescue: 362*; ARNT-TACC3 inh: -8; aDG glyco act: 0; Yeast Mot1 SUMO: 1

How did Clc1cccc(Cc2ccc(Cl)nn2)c1 do in these assays?
A1 inh: 0; AI-2 QS modul: -8; SUMO Mot1 rescue: 10; ARNT-TACC3 inh: -7; aDG glyco act: 0

How did C=CCNC(=O)c1cc(-c2cccnc2)nc2ccccc12 do in these assays?
A1 inh: -1; AI-2 QS modul: 28; SUMO Mot1 rescue: 441*; ARNT-TACC3 inh: -3; aDG glyco act: 0; Yeast Mot1 SUMO: 1

Results for COC(=O)c1ccc2c(C)c(C3(O)CCCCC3)[nH]c2c1 ?
A1 inh: 0; SUMO Mot1 rescue: 54; ARNT-TACC3 inh: -2; aDG glyco act: 0

Results for CCc1ccc(Oc2ncnc(N)c2[N+](=O)[O-])cc1 ?
A1 inh: 1; AI-2 QS modul: 16; SUMO Mot1 rescue: -4; ARNT-TACC3 inh: -7; aDG glyco act: 0
